Measured values reported in the supplement of paper PMC6607015.
Where a name gives a salt, the structure may show the parent alone.

Tests used:
Conditions in all cases: compound concentration in added solution (µM; 5 µl added to 20 µl cells): 10; 18 h
[1] = system: A431; assay: LBPA endosome anti-LBPA integrated intensity (sum per cell), Z-score; higher = more LBPA staining
How it was run: (§1)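 After 18 h on 5 µl of 10 µM compound solution in duplicate 384-well imaging plates, HeLa MZ or A431 cells, seeded at 3,500 per well in 20 µl, were fixed with 4% PFA. They were then labelled with 6C4 anti-LBPA antibody, filipin, propidium iodide and CellTracker green, and four 20× fields were recorded per well. Integrated LBPA or filipin intensity per cell, whole-cell or within LBPA endosomes, came from MetaXpress segmentation and was normalised to Z-scores in AcuityXpress.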

[2] = system: HeLa MZ; assay: as above
How it was run: as §1

[3] = system: A431; assay: whole-cell filipin (free cholesterol) integrated intensity, Z-score; higher = more cholesterol staining
How it was run: as §1

[4] = system: HeLa MZ; assay: as above
How it was run: as §1

[5] = system: A431; assay: filipin (cholesterol) integrated intensity within LBPA endosomes, Z-score; higher = more cholesterol in LBPA endosomes
How it was run: as §1

[6] = system: HeLa MZ; assay: as above
How it was run: as §1

Structure (SMILES) | LBPA endosome anti-LBPA integrated intensity (z-score) [1] | LBPA endosome anti-LBPA integrated intensity (z-score) [2] | whole-cell filipin (z-score) [3] | whole-cell filipin (z-score) [4] | filipin (z-score) [5] | filipin (z-score) [6]
CC(=O)N1CCN(c2ccc(OCC3COC(Cn4ccnc4)(c4ccc(Cl)cc4Cl)O3)cc2)CC1 (centres undefined) [Ketoconazole] | 1.81 | 1.94 | 3.72 | 3.7 | 3.52 | 4.06
C[C@H](CCC(=O)O)[C@H]1CC[C@H]2[C@@H]3CC[C@@H]4C[C@H](O)CC[C@]4(C)[C@H]3CC[C@]12C [Lithocholic acid] | -0.507 | -0.5 | -0.232 | 0.929 | -0.446 | -0.289
CC1(C)O[C@@H]2C[C@H]3[C@@H]4C[C@H](F)C5=CC(=O)C=C[C@]5(C)[C@H]4[C@@H](O)C[C@]3(C)[C@]2(C(=O)CO)O1 [Flunisolide] | -0.32 | -1.26 | -0.035 | -0.18 | -0.256 | -0.365
CCOC(=O)c1ccc(OC(=O)CCCCCNC(=N)N)cc1 [Gabexate mesilate] | -0.44 | 0.019 | 0.196 | 0.0139 | -0.481 | -0.456
CO[C@H]1/C=C/O[C@@]2(C)Oc3c(C)c(O)c4c(O)c(c5c(nc6cc(C)ccn65)c4c3C2=O)NC(=O)/C(C)=C\C=C\[C@H](C)[C@H](O)[C@@H](C)[C@@H](O)[C@@H](C)[C@H](OC(C)=O)[C@@H]1C [Rifaximin] | -0.465 | -0.154 | 0.151 | 0.344 | -0.307 | -0.143
CC(=O)OCC(=O)[C@@]1(O)CC[C@H]2[C@@H]3CCC4=CC(=O)C=C[C@]4(C)[C@@]3(F)[C@@H](O)C[C@@]21C [Isoflupredone acetate] | -0.244 | -0.851 | -0.383 | -0.16 | -0.17 | -0.357
CCN(CC)CCNC(=O)c1ccc(N)cc1 [Procainamide hydrochloride] | -0.492 | 0.0584 | -0.628 | 0.713 | -0.428 | -0.159
CC(C)C(=O)Nc1ccc([N+](=O)[O-])c(C(F)(F)F)c1 [Flutamide] | -0.32 | 0.353 | -0.407 | -0.0656 | -0.384 | -0.392
Cc1c(NC(C)C)c(=O)n(-c2ccccc2)n1C [Isopyrin hydrochloride] | -0.574 | -1.29 | -0.495 | -0.424 | -0.515 | -0.531
CN(CCCCCCCCCCN(C)C(=O)Oc1cccc([N+](C)(C)C)c1)C(=O)Oc1cccc([N+](C)(C)C)c1 [Demecarium bromide] | -0.223 | -0.152 | -0.139 | -0.617 | -0.179 | -0.595
c1ccc2c(CC3=NCCN3)cccc2c1 [Naphazoline hydrochloride] | -0.505 | 0.993 | -0.75 | 0.085 | -0.523 | 0.0798
Cc1ccc(NC(=O)c2ccc(CN3CCN(C)CC3)cc2)cc1Nc1nccc(-c2cccnc2)n1 [Imatinib] | 3.97 | 1.01 | 2.96 | 3.48 | 4.02 | 3.74
Nc1nnc(-c2cccc(Cl)c2Cl)c(N)n1 [Lamotrigine] | -0.222 | 1.64 | 0.954 | 3.15 | -0.396 | -0.375
CC(=O)/N=c1/sc(S(N)(=O)=O)nn1C [Methazolamide] | -0.623 | -1.23 | -0.758 | -0.523 | -0.506 | -0.535
CC(C)(Sc1cc(C(C)(C)C)c(O)c(C(C)(C)C)c1)Sc1cc(C(C)(C)C)c(O)c(C(C)(C)C)c1 [Probucol] | -0.46 | -0.408 | -0.766 | -0.622 | -0.482 | -0.445
O=C(O[C@@H]1C[C@@H]2C[C@H]3C[C@H](C1)N2CC3=O)c1c[nH]c2ccccc12 [Dolasetron mesilate] | -0.534 | -0.27 | -0.669 | 0.0841 | -0.498 | -0.224
COc1ccc([C@@H]2Sc3ccccc3N(CCN(C)C)C(=O)[C@@H]2OC(C)=O)cc1 [Diltiazem hydrochloride] | -0.508 | 0.314 | -0.778 | -0.456 | -0.362 | -0.144
O=C1CCc2ccc(OCCCCN3CCN(c4cccc(Cl)c4Cl)CC3)cc2N1 [Aripiprazole] | 3.32 | 2.8 | 2.88 | 2.45 | 3.23 | 4.07
CN(C)CCN1C(=O)c2ccccc2N(C)c2ccccc21 [Dibenzepine hydrochloride] | -0.357 | 0.481 | -0.676 | -0.7 | -0.373 | 0.00611
O=C(O)Cc1cc(I)c(Oc2ccc(O)c(I)c2)c(I)c1 [Tiratricol, 3,3',5-triiodothyroacetic acid] | -0.369 | 0.145 | -0.472 | -0.883 | -0.548 | -0.66
c1ccc([C@H]2CN3CCSC3=N2)cc1 [Levamisole hydrochloride] | -0.398 | 0.59 | -0.758 | -0.886 | -0.52 | -0.182
CCCCNc1cc(C(=O)O)cc(S(N)(=O)=O)c1Oc1ccccc1 [Bumetanide] | -0.516 | -0.493 | -0.507 | -0.553 | -0.588 | -0.565
CC(CN(C)C)CN1c2ccccc2CCc2ccccc21 (centres undefined) [Trimipramine maleate salt] | 2.39 | 1.13 | 1.92 | 0.599 | 2.57 | 1.53
Cc1[nH]c(=O)c(C#N)cc1-c1ccncc1 [Milrinone] | -0.393 | 0.29 | -0.171 | -0.0695 | -0.351 | -0.372
